Assay results reported in PubChem BioAssay.
The source made the active and inactive calls.

tested on: wheat germ agglutinin (Triticum aestivum), Alexa647-labelled; test: wheat germ agglutinin binders on compound microarrays, profiling panel, artefact control for SMM control-protein annotation, biochemical, small-molecule microarray, 635/667 nm fluorescence (AID 1140); conditions: WGA-A647 binding, 635 nm fluorescence, higher = more signal;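 note: score merges 667 nm feature emission with signal to noise over triplicate slides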

Structure (SMILES) | composite z-score
O=C(NCC(O)CO)[C@]1(Cc2ccccc2)N=C(c2ccc(OCCCO)cc2)O[C@@H]1c1ccccc1 (stereo partly specified) | 1.27
O=C(CS)NCCCCCNC(=O)[C@H]1C[C@H]2C(=O)N3CCC[C@H]3C(=O)N2[C@H]1c1ccc(O)cc1 | -1.68
COc1cccc([C@H]2N[C@H](C(=O)O)CC[C@@H]2C)c1 | -0.208
CC(C)[Si]1(C(C)C)O[C@@H](c2ccccc2)c2cc(C3CC3)nc(-c3ccc(Oc4ccccc4)cc3)c21 | -1.33
CC(=O)Nc1ccc([C@H]2[C@H](C)CC[C@H]3C(=O)N4[C@@H](CC[C@@H](C)[C@@H]4c4ccc(NC(C)=O)cc4)C(=O)N32)cc1 | 0.994
COc1cc2c(cc1OC)CN(C(=O)[C@@H]1[C@H]3C(=O)O[C@H](c4ccccc4)[C@H](c4ccccc4)N3[C@H](c3ccccc3OCCO)[C@@]13C(=O)Nc1ccccc13)CC2 | 0.849
[N-]=[N+]=NCc1ccccc1C[C@@]1(C(=O)N2CCOCC2)N=C(c2ccc(OCCCO)cc2)O[C@@H]1c1ccccc1N=[N+]=[N-] | 1.37
C=CC[C@]1(C(=O)OC)N=C(c2ccc(OCCCO)cc2)O[C@H]1c1ccccc1CN=[N+]=[N-] | 0.605
CO[C@]12C=C(Br)[C@@H](C[C@@H]1c1ccccc1)[C@@]1(CO1)C2=O | -0.297
C[C@]1(C(=O)NCc2ccccc2)c2ccccc2C(=O)N(Cc2cc(C(F)(F)F)cc(C(F)(F)F)c2)[C@H]1c1ccc(CO)cc1 | 0.322

target: Luciferin 4-monooxygenase (Photinus pyralis) (UniProt P08659); test: firefly luciferase enzyme inhibitors, primary screen, biochemical, luminescence, purified enzyme, 2006 set (AID 1141); conditions: SteadyGlo luminescence, 30 min, higher = more signal, called active from +8 up or from −8 down;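 note: cell-free assay with purified firefly luciferase at 100 ng per well in PBS; test concentration not given here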
Sequence (P08659 whole entry, looked up): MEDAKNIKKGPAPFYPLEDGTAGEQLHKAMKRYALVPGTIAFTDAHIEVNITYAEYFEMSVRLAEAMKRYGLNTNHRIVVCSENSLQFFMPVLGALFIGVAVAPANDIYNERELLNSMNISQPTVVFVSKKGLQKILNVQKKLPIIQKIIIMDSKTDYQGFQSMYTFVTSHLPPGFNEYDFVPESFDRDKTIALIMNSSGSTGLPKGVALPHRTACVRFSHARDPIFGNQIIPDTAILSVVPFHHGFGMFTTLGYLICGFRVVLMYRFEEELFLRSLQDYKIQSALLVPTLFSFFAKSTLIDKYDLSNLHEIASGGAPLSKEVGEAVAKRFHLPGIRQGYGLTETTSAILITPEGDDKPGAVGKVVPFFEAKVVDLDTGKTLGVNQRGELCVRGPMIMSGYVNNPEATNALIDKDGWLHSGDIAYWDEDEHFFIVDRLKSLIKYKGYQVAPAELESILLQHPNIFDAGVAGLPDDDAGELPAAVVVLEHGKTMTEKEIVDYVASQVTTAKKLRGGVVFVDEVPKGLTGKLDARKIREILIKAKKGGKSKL

Structure (SMILES) | z-score
C=C(COC)/C(=C/C[C@@H](OC(C)=O)c1cccc(OCCO)c1)c1cc(C(=O)OC)ccc1OC | -2.09 (inactive)
CC(C)(C)OC(=O)CC[C@]1(C(=O)NCCN2CCOCC2)N=C(c2ccc(OCCCO)cc2)O[C@H]1c1ccccc1CN=[N+]=[N-] | -0.736 (inactive)
CC(=O)NCCCC[C@@H]1NC(=O)[C@@H]2C[C@H](C(=O)NCCCCCCN(C)C)[C@H](c3ccc(O)cc3)N2C1=O | -0.916 (inactive)
Cc1ccc(S[C@]2(C(=O)O)CC(=O)N(Cc3ccccc3)[C@@H]2c2ccc(CO)cc2)cc1 | -1.32 (inactive)
O=C1c2ccccc2[C@](Cc2ccccc2I)(C(=O)NCC(F)(F)F)[C@H](c2ccc(CO)cc2)N1Cc1ccccc1C(F)(F)F | -0.956 (inactive)
O=C1OCCC=C[C@H]2OC34C=CCN(Cc5ccccc5)C(=O)[C@H]3N(CCO)C(=O)[C@@H]4C12 (stereo partly specified) | -0.678 (inactive)
C=CCNC(=O)[C@H]1[C@@H]2C(=O)O[C@@H](c3ccccc3)[C@@H](c3ccccc3)N2[C@@H](c2ccccc2OCCO)[C@]12C(=O)N(C(=O)OCCOC)c1ccc(C#CCC(C(=O)OC)C(=O)OC)cc12 | -0.509 (inactive)
COc1ccc([Si](C)(C)[C@H]2[C@H](CC(=O)N3Cc4ccccc4C[C@H]3CO)O[C@@]3(C(=O)N(Cc4cccc(N5CCOC5=O)c4)c4ccccc43)[C@@H]2C)cc1 | -0.86 (inactive)
CC(C)N1CC=CC23O[C@@H]4/C=C\CCCOC(=O)C4[C@H]2C(=O)N(CCO)[C@@H]3C1=O (stereo partly specified) | -1.68 (inactive)
CC(C)CN1C(=O)[C@@]2(Cc3ccccc31)c1ccccc1C(=O)N(C1CCCCC1)[C@H]2c1ccc(CO)cc1 | -0.275 (inactive)
COc1cccc([C@@H]2[C@@H](C)CC[C@H]3C(=O)N4[C@H](c5cccc(OC)c5)[C@@H](C)CC[C@H]4C(=O)N23)c1 | -1.78 (inactive)
CO[C@H]1COC(=O)[C@H](Cc2ccccc2)NC(=O)CC=C[C@@H](C)[C@H](OC)COC(=O)CC=C[C@@H]1C | -1.27 (inactive)
CO[C@H]1COC(=O)[C@@H](OCc2ccccc2)C=C[C@H](C)[C@@H](OC)COC(=O)[C@H](OCc2ccccc2)C=C[C@@H]1C | -1.99 (inactive)
O=C1O[C@@H](c2ccccc2)[C@@H](c2ccccc2)N2[C@@H](c3ccc(O)cc3)[C@]3(C(=O)Nc4ccccc43)[C@@H](C(=O)N3CCN(c4ncccn4)CC3)[C@H]12 | -1.51 (inactive)
O=C1O[C@@H](c2ccccc2)[C@@H](c2ccccc2)N2[C@@H](c3ccc(O)cc3)[C@]3(C(=O)Nc4ccc(C#CC5(O)CCCCCC5)cc43)[C@@H](C(=O)Nc3nc4ccccc4s3)[C@H]12 | -1.4 (inactive)
C=CC[C@]1(C(N)=O)N=C(c2ccc(OCCCO)cc2)O[C@H]1c1ccccc1CN=[N+]=[N-] | -1.47 (inactive)
COCCOC(=O)N1C(=O)[C@@]2(c3cc(C#CCCO)ccc31)[C@H](C(=O)N1CCCCCCC1)[C@H]1C(=O)O[C@H](c3ccccc3)[C@H](c3ccccc3)N1[C@@H]2c1ccc(O)cc1 | -0.888 (inactive)
C=CCOC(=O)[C@@H]1[C@H]2C(=O)O[C@H](c3ccccc3)[C@H](c3ccccc3)N2[C@H](c2ccc(OCCOC(=O)[C@H]3C[C@H]4C(=O)N5CCC[C@H]5C(=O)N4[C@H]3c3ccc(O)cc3)cc2)[C@@]12C(=O)Nc1ccccc12 | -0.803 (inactive)

Structure (SMILES) | z-score
CO[C@H]1COC(=O)CC=C[C@@H](C)COC(=O)[C@@H](C)NC(=O)CC=C[C@@H]1C | -1.37 (inactive)
C=CCN1C(=O)[C@@]2(O[C@@H](CCn3cc([C@H](O)c4ccccc4)nn3)[C@H]([Si](C)(C)c3ccc(OC)cc3)[C@H]2C)c2cc(N3CCOC3=O)ccc21 | -0.731 (inactive)
CCCC/C=C/[C@H]([C@@H](O)Cc1ccccc1)N(CC#Cc1ccccc1)Cc1ccccc1Br | -1.12 (inactive)
CCOC(=O)[C@H]1C/C=C/C[C@H](C(=O)OCC)C(=O)O[C@H]2[C@@H](OC)O[C@H](CO)[C@@H](OC(=O)Nc3ccc(Br)cc3)[C@@H]2OC1=O | -1.72 (inactive)
COC(=O)c1c(CC[C@@H](CO)NC(=O)N[C@H](Cn2cc(-c3cncn3C)nn2)C(C)C)oc(C(C)=O)c1C(=O)OC | -0.263 (inactive)
COc1ccc([Si](C)(C)[C@H]2[C@H](CCO)O[C@@]3(C(=O)N(Cc4ccc(N5CCCCC5=O)cc4)c4ccccc43)[C@@H]2C)cc1 | -1.39 (inactive)
O=C1c2ccccc2[C@](Cc2ccccc2I)(C(=O)O)[C@H](c2ccc(CO)cc2)N1C1CCCCC1 | -0.757 (inactive)
CCCNC(=O)[C@@]1(Sc2ccc(C)cc2)CC(=O)N(Cc2ccccc2Cl)[C@@H]1c1ccc(CO)cc1 | -0.0629 (inactive)
O=C(NCC(O)CO)[C@]1(Cc2ccccc2)N=C(c2ccc(OCCCO)cc2)O[C@@H]1c1ccccc1 (stereo partly specified) | -1.37 (inactive)
O=C(CS)NCCCCCNC(=O)[C@H]1C[C@H]2C(=O)N3CCC[C@H]3C(=O)N2[C@H]1c1ccc(O)cc1 | -1.75 (inactive)
COc1cccc([C@H]2N[C@H](C(=O)O)CC[C@@H]2C)c1 | -0.128 (inactive)
CC(C)[Si]1(C(C)C)O[C@@H](c2ccccc2)c2cc(C3CC3)nc(-c3ccc(Oc4ccccc4)cc3)c21 | -0.626 (inactive)
CC(=O)Nc1ccc([C@H]2[C@H](C)CC[C@H]3C(=O)N4[C@@H](CC[C@@H](C)[C@@H]4c4ccc(NC(C)=O)cc4)C(=O)N32)cc1 | -0.765 (inactive)
COc1cc2c(cc1OC)CN(C(=O)[C@@H]1[C@H]3C(=O)O[C@H](c4ccccc4)[C@H](c4ccccc4)N3[C@H](c3ccccc3OCCO)[C@@]13C(=O)Nc1ccccc13)CC2 | -1.38 (inactive)
[N-]=[N+]=NCc1ccccc1C[C@@]1(C(=O)N2CCOCC2)N=C(c2ccc(OCCCO)cc2)O[C@@H]1c1ccccc1N=[N+]=[N-] | -8.34 (active)
C=CC[C@]1(C(=O)OC)N=C(c2ccc(OCCCO)cc2)O[C@H]1c1ccccc1CN=[N+]=[N-] | -4.54 (inactive)
CO[C@]12C=C(Br)[C@@H](C[C@@H]1c1ccccc1)[C@@]1(CO1)C2=O | -0.876 (inactive)
C[C@]1(C(=O)NCc2ccccc2)c2ccccc2C(=O)N(Cc2cc(C(F)(F)F)cc(C(F)(F)F)c2)[C@H]1c1ccc(CO)cc1 | -0.543 (inactive)
